Screening results deposited in PubChem BioAssay by several laboratories.
CYP2C9 inhib: blocks human cytochrome P450 2C9; CYP2C9 Supersomes, luciferin-H conversion, luminescence; AID 777; 96,000 compounds, 20% hits; inhibition, % at 5 µM;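 active = blocking of liver enzyme CYP2C9 beyond about 50% at 5 µM, limit read from the data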
Cav3 T inh: blocks human Cav3.2 T-type calcium channel; O95180; Cav3.2-expressing cells, Fluo-4 calcium fluorescence FDSS; active compounds read low; B-score at 10 µM; 100,000 compounds, 4% hits; AID 449739;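 active = single-dose well whose peak fluorescence ratio is a statistical outlier from its plate by either plate-standardised score or position-corrected B-score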
CYP2C19 act: increases human CYP2C19 enzyme activity; recombinant CYP2C19, luciferin-H EGE luminescence; active compounds read high; 0 = fully inhibited enzyme, 1 = untreated enzyme; 96,000 tested, under 10 active; P33261; activation factor at 5 µM; AID 1025;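 active = activation factor of at least 2 at 5 µM in the primary screen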;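 also: 0 = wells with 2.5 mM tranylcypromine and 1 = vehicle-only wells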
CYP2C19 inh: inhibitors of human CYP2C19 | CYP2C19 Supersomes, luciferin-H EGE luminescence, 30 min | inhibition, % at 5 µM | 96,000 compounds, 21% hits | AID 778;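 active = CYP2C19 inhibition above a set limit at 5 µM in the primary screen, cut at about 50% in these data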;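 also: plate controls were negative control wells for no effect and 2.5 mM tranylcypromine positive control for full effect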
CYP2C9 act: CYP2C9 (human) activation. 96,000 compounds, 1.4% hits. activation factor at 5 µM. recombinant CYP2C9, luciferin-H conversion, luminescence; active compounds read high; factor 1 = untreated enzyme, 0 = blocked;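 active = activation factor of 2 or more for CYP2C9 at a 5 µM dose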;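 also: 0 = sulfaphenazole-blocked wells and 1 = vehicle-only wells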
An asterisk follows results filed as active; · = not tested or not shown. Only some compounds are listed: those with a hit (about 27% of all), similar ones and a draw of the others.

SMILES | CYP2C9 inhib | Cav3 T inh | CYP2C19 act | CYP2C19 inh | CYP2C9 act
COc1cc(C(=O)NC(=S)Nc2cccc(-c3cc4ccccc4oc3=O)c2)cc(OC)c1OC | 68.3* | -0.0819 | 0.8 | 21.6 | 0.3
CCN1C(=O)C(Cc2nc3ccccc3c(=O)n2C)c2ccccc21 (stereo not given) | 60.3* | 0.163 | 0.4 | 56.9* | 0.4
O=C(O)c1ccc(-c2noc(-c3ccccc3C(F)(F)F)n2)cc1 | · | 0.199 | · | · | ·
Cc1onc(-c2c(F)cccc2Cl)c1C(=O)NCc1ccccn1 | 32.0 | 0.447 | 0.4 | 55.7* | 0.7
COc1ccc(CSc2nnnn2C)cc1[N+](=O)[O-] | 0.1 | 0.974 | 0.7 | 30.0 | 1
COc1ccc(Br)cc1CNc1ccc(O)cc1 | 30.0 | 0.0138 | 0.3 | 73.0* | 0.7
CCN(CC)CCn1c(NCc2cccc(OC)c2OC)nc2ccccc21 | 8.4 | 0.634 | 1 | -2.2 | 0.9
Cc1cccc(C(CC(=O)O)n2cccc2)c1 (stereo not given) | 75.6* | 0.24 | 0.9 | 6.1 | 0.2
Oc1ccc(-c2[nH]ncc2-c2ccc(Cl)cc2)c(O)c1 | 90.9* | -1.45 | 0.1 | 92.1* | 0.1
CN(C)CCNC(=O)c1onc(CSc2ccc(F)cc2)c1C(=O)NCCN(C)C | · | -0.019 | · | · | ·
CN(CCCNC(=O)C1CCCN(S(=O)(=O)c2cnc[nH]2)C1)c1ccccc1 (stereo not given) | 76.6* | 0.354 | 0.1 | 88.7* | 0.2
CCCCCc1c(C)nc(Nc2nc(C)c3cc(OC)ccc3n2)[nH]c1=O | 48.3 | -3.79* | 0.6 | 43.5 | 0.5
CC(C)(C)OC(=O)N1CC2Cc3[nH]c(=O)ccc3C(C2)C1 (stereo not given) | -2.8 | 0.652 | 0.8 | 17.8 | 1
CCC(=O)N(Cc1cc2cc(OC)ccc2[nH]c1=O)c1ccc(C)cc1C | 54.9* | -4.03 | 0.7 | 33.0 | 0.5
O=C(COC(=O)C1=COCCO1)Nc1ccc2c(c1)OCO2 | -5.9 | -0.182 | 1.1 | -5.9 | 1.1
Cc1nc2sc(C(c3ccccc3)N3CCN(c4ccccc4F)CC3)c(O)n2n1 (stereo not given) | 49.6 | -1.27 | 0.3 | 66.3* | 0.5
COC(=O)c1ccccc1NC(=O)CSc1nc(-c2ccco2)cc(C(F)(F)F)n1 | 4.7 | -2.43 | 1 | 1.5 | 1
O=C1CCc2cc(S(=O)(=O)N3CCC(C(=O)NC4CCCCCCC4)CC3)ccc2N1 | 57.1* | 0.543 | 0.8 | 21.0 | 0.4
COc1ccc(CCNC(=O)C2CCCN(S(=O)(=O)c3cnc[nH]3)C2)cc1OC (stereo not given) | 71.0* | -1.39 | 0.3 | 73.3* | 0.3
Cc1noc(C)c1COC(=O)c1cc(C)n(-c2ccccc2)c1C | 38.4 | -4.94* | 0.8 | 20.7 | 0.6
C#Cc1ccc([C@H]2C=C(C(=O)Nc3ccccc3)O[C@@H](OCc3ccc(CO)cc3)C2)cc1 | · | -1.63 | · | · | ·
CN(C)S(=O)(=O)N1CCN(CC(O)COc2ccc3cc(Br)ccc3c2)CC1 (stereo not given) | 57.8* | -0.0803 | 0.5 | 48.5 | 0.4
Cc1cccc(Cn2c(=O)c3c(nc4n3CCCN4Cc3ccccc3)n(C)c2=O)c1 | 48.5 | -3.96 | 0.9 | 12.0 | 0.5
CC(C)CC(=O)NC(Nc1ccccc1F)C(Cl)(Cl)Cl (stereo not given) | 57.8* | · | 0.5 | 51.6* | 0.4
CCN1C(=Nc2ccc(Cl)cc2)SC/C1=C\C(=O)OC | 8.8 | -0.562 | 0.8 | 16.0 | 0.9
SMILES | CYP2C9 inhib | Cav3 T inh | CYP2C19 act | CYP2C19 inh | CYP2C9 act
Cc1ccc(C(=O)CSc2nnc(COc3ccc(C#N)cc3)n2-c2ccccc2)cc1 | · | -0.153 | · | · | ·
CC(C)c1ccccc1OCC(=O)NCC(c1cccs1)N1CCOCC1 (stereo not given) | 19.4 | -1.88 | 0.3 | 68.1* | 0.8
CCCCSc1nc(C)cc(SCC(=O)N/N=C/c2cccc(OC)c2O)n1 | 64.3* | · | 0.7 | 33.2 | 0.4
CCOc1ccc(NC(=O)C2CCC(N3C(=O)C4CC=CCC4C3=O)CC2)cc1 (stereo not given) | 52.3* | -0.231 | 0.5 | 52.2* | 0.5
COc1cccc(N(C(=O)Cn2nnc(-c3ccc(C)o3)n2)C(C(=O)NC(C)(C)C)c2cccs2)c1 (stereo not given) | · | 0.413 | · | · | ·
COc1ccc(CCNc2c([N+](=O)[O-])c(=O)oc3ccccc23)cc1OC | 44.0 | 0.548 | 0.4 | 59.4* | 0.6
Cc1nnc(C)n1/N=C/c1ccc(O)cc1 | 9.8 | -0.764 | 1 | -2.0 | 0.9
O=c1[nH]c(NCCO)nc2c1C1(CCCCC1)Cc1ccccc1-2 | 6.2 | -2.76 | 1 | -1.4 | 0.9
CCN(C(=O)c1cc2ccccc2oc1=O)c1ccccc1 | -9.2 | 0.395 | 0.6 | 36.3 | 1.1
O=C(Cn1nc(Cl)nc1Cl)Nc1ccccc1 | 10.7 | -0.019 | 0.6 | 40.5 | 0.9
O=C(CSc1nnc(-c2ccc(Cl)cc2)o1)N1CCN(c2ccccc2)CC1 | -13.7 | · | 1.2 | -22.1 | 1.1
Cc1cc(NC(=O)CCC(=O)N(Cc2ccco2)C(C(=O)NC2CCCC2)c2ccccc2C)no1 (stereo not given) | · | -7.37* | · | · | ·
CCOC(=O)Nc1ccc2c(c1)OCO2 | 10.4 | 1.28 | 0.8 | 21.5 | 0.9
COc1ccc(C(=O)CSc2cc(C)nc(SCC(=O)c3ccc(C)cc3)n2)cc1 | · | 0.59 | · | · | ·
Cc1ccc(-c2noc(C3CCCN(C(=O)c4c(F)cccc4F)C3)n2)cc1 (stereo not given) | 90.8* | -1.99 | 0.2 | 77.8* | 0.1
O=C(CCCN1C(=O)c2ccccc2C1=O)Nc1nncs1 | 10.4 | 0.207 | 1 | 0.3 | 0.9
O=C(Nc1ccsc1C(=O)NC1CCCCC1)c1ccccc1 | 9.9 | -0.0735 | 1.1 | -5.5 | 0.9
CC(Oc1ccccc1Cl)c1nnc(N)s1 (stereo not given) | -21.6 | 0.906 | 1 | -2.0 | 1.2
Cc1ccc(C)c(N2CCN(C(=O)Cn3cccc3)CC2)c1 | -0.3 | -1.38 | 0.8 | 19.7 | 1
Cc1ccc(NC(=O)c2cc(NC(=O)C3CC=CCC3C(=O)O)ccc2N2CCOCC2)cc1Cl (stereo not given) | 61.1* | 0.236 | 0.9 | 9.1 | 0.4
CCOC(=O)N1CCN(C(=S)NCCOC)CC1 | -4.2 | 1.55 | 0.9 | 6.8 | 1
c1ccc(C(c2ccccc2)N2CCN(Cc3nnnn3C3CCCC3)CC2)cc1 | 97.7* | · | 0 | 96.5* | 0
COc1ccc(OC)c(-c2cc(C3CCN(c4ncccc4[N+](=O)[O-])CC3)[nH]n2)c1 | 49.2 | -2.73 | 0.8 | 22.1 | 0.5
O=C(NCCN1CCN(c2ccccc2F)CC1)c1cccn2c(=O)c3ccccc3nc12 | 57.3* | -1.21 | 0.4 | 59.8* | 0.4
O=C(c1ccc(Cl)cc1)N1CCC(O)(CSc2ccc(Cl)cc2Cl)CC1 | 22.5 | -2.1 | 1 | -0.2 | 0.8
c1ccc2c3c(cc(N4CCOCC4)c2c1)OC1(N2CCOCC2)CCCCC1O3 (stereo not given) | 79.5* | -1.75 | 0 | 95.1* | 0.2
